# Source: PubChem BioAssay (NCATS)
# Inconclusive results are not listed. Where a call stands in place of a potency, no number is given. Activity calls are given as the source filed them. The call rests on the fitted dose curve; in most records, active means well fitted cell-killing curve with a large enough effect; inconclusive means small, poorly fitted or top-dose-only effect; inactive means flat fitted curve, though single readings scatter.
# Assay: Cell Viability - LYMP2-020 (AID 986); further: nearly all actives have a fitted effect of over 55% in size
# Settings: series mostly up to 92.2 µM
# Text: NIH Chemical Genomics Center [NCGC]
# NIH Molecular Libraries Screening Centers Network [MLSCN]
# National Institutes of Environmental Health Sciences [NIEHS]
# National Toxicology Program [NTP]
# We have developed a 1536-well cell-based assay for quantitative high throughput screening (qHTS) against a number of cell lines to determine in vitro cytotoxicity of small molecules. This particular assay uses a human lymphoblastoid cell line (LYMP2-020) purchased from Coriell Institute for Medical Research.
# NCGC Assay Protocol Summary:
# The CellTiter-Glo luminescent cell viability assay (Promega) is a homogeneous method to measure the number of viable cells in culture. The end point readout of this assay is based on quantitation of intracellular ATP, an indicator of metabolic activity, using the luciferase reaction. Luciferase catalyzes the oxidation of beetle Luciferin to oxyluciferin and light in the presence of ATP. The luminescent signal is proportional to amount of ATP present.
# Using the CellTiter-Glo luminescent cell viability assay, the amount of cellular ATP was measured in the lymphoblastoid cell line with complete culture medium following compound treatment for 24 hours. The assay was performed in opaque white Kalypsys 1536-well plates. In the screen, tetraoctylammonium bromide was used as positive control. Library compounds were measured for their ability to cause acute toxicity in the cell line, as reflected by a decrease in intracellular ATP levels, in a concentration-dependent manner. […] AC50 values were determined from concentration-response data modeled with the standard Hill equation.
# qHTS protocol for CellTiter Glo lymphoblastoid cellular assay
# [Step] [Parameter] [Value] [Description]
# 1. Reagent; 5 uL; 2500 lymphoblastoid cells/well
# 2. Time; 5 hr; 37 C incubation
# 4. Controls; 23 nL; Tetraoctylammonium bromide 6.4pM to 92 uM
# 5. Time; 24 hr; 37 C incubation
# 6. Reagent; 5 uL; CellTiter Glo reagent
# 7. Time; 30 min; Room Temperature
# 8. Detection; Luminescence; Viewlux plate reader
# Keywords: cell viability, cytotoxicity, lymphoblastoid cell line, luminescence, NTPHTS, NTPHTS_NCGC, NIEHS, DSSTox, MLSMR, MLSCN, NIH Roadmap, qHTS, NCGC
# Potency means the concentration at half of the fitted maximal effect.
row,SMILES,Potency
1,O=C1c2ccccc2C(=O)C1(O)O,inactive
2,O=[N+]([O-])c1cccc(I)c1,inactive
3,CCN(CC)c1ccc2c(C)cc(=O)oc2c1,inactive
4,C1CCCNCC1,inactive
5,c1ccc(Nc2cccc3ccccc23)cc1,inactive
6,Nc1ccc(N)c(Cl)c1,inactive
7,C/C=C1/C(=O)C[C@H]2[C@@H]3CCC4=CC(=O)CC[C@]4(C)[C@H]3CC[C@]12C,39.8 µM (active)
8,CC(=O)OCc1ccc2c(c1)OCO2,inactive
9,CC(C)(C)C(=O)C1C(=O)c2ccccc2C1=O,inactive
10,C=CC(=O)OCCCCCCOC(=O)C=C,39.8 µM (active)
11,CC(=O)Nc1cccc(C)c1,inactive
12,Oc1c(Cl)cc(Cl)c(Cl)c1Cl,inactive
13,COc1cc(-c2ccc(N=C=O)c(OC)c2)ccc1N=C=O,inactive
14,Nc1ccc2c(c1)C(=O)c1ccccc1C2=O,inactive
15,CC(=O)OC1CC(C)OC(C)O1 (stereo not given),inactive
16,OC1CCCCC1,inactive
17,CC(=O)OC(C(=O)c1ccccc1)c1ccccc1 (stereo not given),inactive
18,O=c1[nH]ncc2ccccc12,inactive
19,C=Cc1cccc(C)c1,inactive
20,CC(CCC(=O)O)(c1ccc(O)cc1)c1ccc(O)cc1,inactive

row,SMILES,Potency
1,Brc1cc(Br)c(Oc2cc(Br)c(Br)cc2Br)cc1Br,inactive
2,CCCC(=O)OC(=O)CCC,inactive
3,CC(/C=C/C=C(C)/C=C/C(=O)O)=C\C=C\C=C(C)\C=C\C=C(C)\C=C\C(=O)O,inactive
4,Nc1cc(C(=O)O)c(O)c(S(=O)(=O)O)c1,inactive
5,Brc1cc(Oc2cc(Br)c(Br)c(Br)c2Br)c(Br)c(Br)c1Br,inactive
6,c1c[nH]cn1,inactive
7,CCCCCCN,inactive
8,Cc1ccc(C(=O)O)cc1[N+](=O)[O-],inactive
9,CC(C)COC(=O)COc1cc(Cl)c(Cl)cc1Cl,inactive
10,CCCCCCCCOc1ccc(C(=O)O)cc1,inactive
11,C=C(C#N)C(=O)OCC,inactive
12,c1ccc(CSCc2ccccc2)cc1,inactive
13,CCCCNCC,inactive
14,O=CC(=O)c1ccccc1,inactive
15,Cc1c(N)cccc1Cl,inactive
16,COc1ccc(C)cc1N,inactive
17,Nc1cc([N+](=O)[O-])ccc1O,inactive
18,O=[N+]([O-])c1ccccc1Nc1ccccc1,inactive
19,c1ccc(COCc2ccccc2)cc1,inactive
20,CCC(Cl)CC(Cl)C(Cl)C(Cl)C(Cl)C(C)Cl (stereo not given),inactive
